Several values for one entry are separate records, joined by “and”; a condition that tells them apart may be missing. Equal values may be shown once. Out of some 430,000 compounds screened, about 2,600 (0.6%) were called active. This is one part of a sample in which actives are shown more often than they occur. Rule as the data show it: active = inhibition mostly above about 37% (no sharp cut-off); inactive = mostly below about 20%.
tested on: PriA–SSB C-terminal tail interaction (Klebsiella pneumoniae); test: inhibitors of Klebsiella pneumoniae PriA binding to SSB C-terminal tail, primary screen, biochemical, AlphaScreen (AID 1272365); settings: AlphaScreen SSBct-PriA binding, biotinylated peptide; at 33 µM, stronger effect = higher value;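 also: plate controls were negative control peptide for no effect and reference peptide for full effect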

| Compound | inhibition |
| --- | --- |
| O=S(=O)(Nc1ccc2[nH]ncc2c1)c1ccccc1Cl | 1.19% (inactive) |
| COc1ccc2cc(C(=O)N(CCc3cccs3)C3CC3)[nH]c2c1 | -1% (inactive) |
| CCc1ccccc1NC(=O)Nc1ccc(Nc2cc(-n3cccn3)ncn2)cc1 | -23% (inactive) |
| CC(C)c1cc(=O)n(CC(=O)Nc2ccccc2C#N)cn1 | -2% (inactive) |
| Cc1onc(-c2ccccc2Cl)c1C(=O)NCCn1ccc2ccccc21 | 5% (inactive) and 69.4% (active) |
| COc1cc([N+](=O)[O-])cc(C=NNC(=O)c2ccc(C)nc2)c1O | 79.7% (inactive) |
| Cc1ccccc1OCC(=O)NCCCS(=O)(=O)N1CCc2ccccc2C1 | -9% (inactive) |
| CCn1nccc1C(=O)Nc1ccc(S(=O)(=O)NC23CC4CC(CC(C4)C2)C3)cc1 | -2.71% (inactive) |
| NS(=O)(=O)c1ccc(CCNC(=O)C(=O)Nc2nc3ccccc3s2)cc1 | -20% (inactive) |
| COc1cc(Nc2ccc(NS(=O)(=O)c3ccccc3Cl)cc2)nc(C)n1 | 5% (inactive) |
| O=C(CSc1ncc(-c2cccc(Br)c2)o1)NCc1ccc2c(c1)OCO2 | -4% (inactive) |
| COc1ccc(NC(=O)COC(=O)Cn2c(C)nc3ccccc32)cc1OC | -8.33% (inactive) |
| O=c1c2cc(-c3cccs3)nn2cnn1Cc1nc(-c2ccc(OCc3ccccc3)cc2)no1 | -16% (inactive) |
| O=S(=O)(Nc1ccc(Nc2ccc(-n3cccn3)nn2)cc1)c1ccccc1Cl | 100% (active) |
| CS(=O)(=O)Nc1c(Cl)c(Cl)c(Cl)c(Cl)c1Cl | 3% (inactive) |
| O[C@H](c1ccncc1)c1c(-c2ccccc2)[nH]c2ccccc12 | 2% (inactive) |
| Cc1nn(-c2ccc(Nc3ccc(NC(=O)COc4ccccc4)cc3)nn2)c(C)c1C | -7% (inactive) |
| CC(C)c1ccc(/C=C2\CC/C(=C\C=NN(C)C)C2=O)cc1 | 5.12% (inactive) |
| Cc1ccc(NC(=O)COC(=O)CCc2nc3ccccc3n2-c2ccccc2)c(C)c1 | 4.81% (inactive) |
| O=C(c1ccc(OC(F)(F)F)cc1)N1CC(S(=O)(=O)C2CCCCC2)C1 | -1% (inactive) |
| CCN(c1ccc(NC(=O)COC(=O)CCc2nc3ccccc3n2-c2ccccc2)cc1)C(C)C | 55.2% (active) |
| Cc1onc(-c2ccccc2Cl)c1C(=O)NCCCS(=O)(=O)N1CCN(c2ccccn2)CC1 | -12% (inactive) |
| Cc1cccc(NC(=O)Nc2ccc(Nc3ccc(-n4cccn4)nn3)cc2)c1C | 66% (active) and 33% (inactive) |
| CCC(=O)Nc1ccc(-c2nc3ccccc3o2)cc1 | -11% (inactive) |
| CCn1nccc1C(=O)Nc1ccc(-c2nc3ccccc3o2)cc1 | 83% (active) |
| Cc1cc(C)cc(NC(=O)N2CCN(c3ccc4nnc(C5CC5)n4n3)CC2)c1 | -16% (inactive) |
| COc1ccc(CCNC(=O)C(=O)Nc2ccc3c(c2)CCCN3C(=O)c2cccs2)cc1 | 1% (inactive) |
| Cc1nc2ccccc2c(=O)n1-c1ccc(F)c(NC(=O)c2ccccc2Cl)c1 | 3% (inactive) |
| Cc1ccc2cc(CCNC(=O)c3c(-c4ccccc4Cl)noc3C)c(=O)[nH]c2c1 | 4.89% (inactive) |
